# From PMC7826789 (International Journal of Molecular Sciences, 2021)
# Tested on: FLT3(D835V)
# Conditions: Compound Concentration (nM):1000
# 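Note: KINOMEscan scanMAX binding as percent activity remaining versus control; lower means stronger binding.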
row,Structure (SMILES),Percent Control [%]
1,COc1cc2ncnc(Nc3ccc4c(cnn4Cc4ccccc4)c3)c2cc1OC.Cl [GW282449A],34
2,Cl.O=C(Nc1ccc(Oc2ccc3[nH]c(NC(=O)c4ccco4)nc3c2)cc1)Nc1cc(C(F)(F)F)ccc1F [GW683134A],13
3,CC(C)COC(=O)c1ccc2c(c1)/C(=C/Nc1ccc(S(N)(=O)=O)cc1)C(=O)N2 [GW416981X],0
4,COc1ccc2[nH]c3c4[nH]c5ccc(OC)cc5c4c4c(c3c2c1)C(=O)NC4=O [GW296115X],4
5,COc1ccc2c(-c3ccnc(Nc4cccc(OC(F)(F)F)c4)n3)cnn2n1 [GW810372X],46
6,COc1ccc2cc(-c3c(-c4ccncc4)nc(-c4ccc(S(C)(=O)=O)cc4C)n3C)ccc2c1 [SB-633825],74
7,O=C1Nc2ccc(C(=O)c3ccco3)cc2C1=Cc1cc(Cl)c(O)c(Cl)c1 [GW406108X],2.2
8,CCS(=O)(=O)c1ccc(OC)c(Nc2ncc(-c3cccc(F)c3)o2)c1 [GW621970X],0
9,CC1=C(C(=O)Nc2ccc3[nH]ncc3c2)C(c2ccc3ccccc3c2)CC(=O)N1 (stereo not shown) [GSK270822A],65
10,COc1cc(C=NNc2ncnc3c2cnn3-c2ccccc2)ccc1O [GW513184X],3
11,Cl.O=C(O[C@H]1CN[C@H](C#Cc2cc3ncnc(Nc4ccc5c(cnn5Cc5ccccc5)c4)c3s2)C1)N1CCOCC1 [GSK200398A],87
12,O=C(Nc1n[nH]c2nc(-c3ccc(O)cc3)c(Br)cc12)C1CC1 [SB-725317],2.9
13,Cl.O=C(Nc1ccc(Oc2ccc3[nH]c(NC(=O)c4ccccc4)nc3c2)cc1)Nc1cc(C(F)(F)F)ccc1F [GW709042A],28
14,CCS(=O)(=O)c1ccc(OC)c(Nc2ncc(-c3cccc(OC)c3)o2)c1 [GW580509X],0
15,COc1ccccc1-c1cc(/C=C2\C(=O)Nc3ncc(Br)cc32)cc(Br)c1O [GW442130X],73
16,NS(=O)(=O)c1ccc(N/N=C2\C(=O)Nc3ccc(C(=O)NCCc4c[nH]cn4)cc32)cc1 [GW300660X],0.8
17,NS(=O)(=O)c1ccc(N/N=C2\C(=O)Nc3ccc(C(=O)NCc4ccncc4)cc32)cc1 [GW300657X],0
18,NS(=O)(=O)c1ccc(N/N=C2\C(=O)Nc3ccc(Cl)cc32)cc1 [GW280670X],31
19,Cl.O=S1CCN(Cc2ccc(-c3ccc4ncnc(Nc5ccc(OCc6ccccc6)c(F)c5)c4c3)o2)CC1 [GW576924A],99
20,NS(=O)(=O)c1ccc(N/N=C2\C(=O)Nc3ccc(-c4cnco4)cc32)cc1 [GW276655],2.2
21,COc1cccc(-c2c[nH]c3c(N/N=C/c4ccncc4)ncnc23)c1 [GW814408X],7.5

# Tested on: FLT3(D835Y)
# Conditions: Compound Concentration (nM):1000
row,Structure (SMILES),Percent Control [%]
1,CN(C)CCNC(=O)Nc1ccc(N(C)c2ccnc(Nc3ccc(CS(C)(=O)=O)cc3)n2)cc1.Cl [GW830900A],35
2,C/C(Nc1ccc(S(N)(=O)=O)cc1)=C1/C(=O)Nc2ccccc21 [GW335962X],76
3,Cc1cc(O)cc(C)c1/C=C/c1cncc(C(N)=O)c1 [GW435821X],75
4,COc1cc(C)c(N(C)C(=O)CN(C)C)cc1Nc1nc(Nc2cccc(F)c2C(N)=O)c2cc[nH]c2n1 [GSK2219385],91
5,COC(=O)Nc1nc2ccc(Oc3ccc(NC(=O)Nc4cc(C(F)(F)F)ccc4F)cc3)cc2s1.Cl [GW693917A],24
6,NS(=O)(=O)c1ccc(Nc2ncc(-c3ccccc3)o2)cc1 [GW572399X],80
7,CN(C)c1cc2c(Nc3ccc4c(cnn4Cc4ccccc4)c3)ncnc2cn1 [GW282974X],100
8,CCc1ccc(Oc2nccc(-c3c(-c4ccc(F)cc4)ncn3C3CCNCC3)n2)cc1 [SB-242719],100
9,Nc1ncnc2occ(-c3ccc(NC(=O)Nc4cc(C(F)(F)F)ccc4F)cc3)c12 [GW770249X],11
10,CN1CCN(C(=O)c2ccc(NC(=O)Nc3ccc(N(C)c4ccnc(Nc5ccc(CS(C)(=O)=O)cc5)n4)cc3)cc2)CC1.Cl [GW830263A],5.3
11,COc1cc2ncn(-c3cc(O[C@H](C)c4ccccc4Cl)c(C(N)=O)s3)c2cc1OC [GSK237701A],28
12,COc1ccc(COc2ccc(Cc3cnc(N)nc3N)cc2OC)cc1 [GW632580X],81
13,CCn1c(-c2nonc2N)nc2c(C#CC(C)(C)O)nc(OCCNC)cc21.Cl [GSK949675],30
14,COc1cc(/C=N/Nc2ncnc3[nH]ncc23)ccc1O [GW578748X],25
15,COc1cc(N2CCN(C(C)C)CC2)ccc1Nc1nc(Nc2ccc(F)cc2C(=O)NC[C@@H](O)CO)c2cc[nH]c2n1 [GSK1392956A],68
16,Cl.c1ccc(Cc2nc3ccc(Nc4ncnc5ccccc45)cc3[nH]2)cc1 [GR269666A],97
17,C[C@@H](Oc1cc(-n2cnc3ccc(OC4CCN(C)CC4)cc32)sc1C(N)=O)c1ccccc1Cl [GSK579289A],38
18,CC1=C(C(=O)Nc2ccc3[nH]ncc3c2)C(c2ccc(Cl)c(Cl)c2)CC(=O)N1 (stereo not shown) [GSK299115A],87
19,COc1cccc(-n2ncc3c(N/N=C/c4ccncc4)ncnc32)c1 [GW784752X],48
20,COc1cc2ncnc(Nc3ccc4c(cnn4Cc4ccccc4)c3)c2cc1OC.Cl [GW282449A],83

row,Structure (SMILES),Percent Control [%]
1,Cl.O=C(Nc1ccc(Oc2ccc3[nH]c(NC(=O)c4ccco4)nc3c2)cc1)Nc1cc(C(F)(F)F)ccc1F [GW683134A],9.8
2,CC(C)COC(=O)c1ccc2c(c1)/C(=C/Nc1ccc(S(N)(=O)=O)cc1)C(=O)N2 [GW416981X],1.1
3,COc1ccc2[nH]c3c4[nH]c5ccc(OC)cc5c4c4c(c3c2c1)C(=O)NC4=O [GW296115X],16
4,COc1ccc2c(-c3ccnc(Nc4cccc(OC(F)(F)F)c4)n3)cnn2n1 [GW810372X],55
5,COc1ccc2cc(-c3c(-c4ccncc4)nc(-c4ccc(S(C)(=O)=O)cc4C)n3C)ccc2c1 [SB-633825],99
6,O=C1Nc2ccc(C(=O)c3ccco3)cc2C1=Cc1cc(Cl)c(O)c(Cl)c1 [GW406108X],15
7,CCS(=O)(=O)c1ccc(OC)c(Nc2ncc(-c3cccc(F)c3)o2)c1 [GW621970X],39
8,CC1=C(C(=O)Nc2ccc3[nH]ncc3c2)C(c2ccc3ccccc3c2)CC(=O)N1 (stereo not shown) [GSK270822A],78
9,COc1cc(C=NNc2ncnc3c2cnn3-c2ccccc2)ccc1O [GW513184X],9.4
10,Cl.O=C(O[C@H]1CN[C@H](C#Cc2cc3ncnc(Nc4ccc5c(cnn5Cc5ccccc5)c4)c3s2)C1)N1CCOCC1 [GSK200398A],89
11,O=C(Nc1n[nH]c2nc(-c3ccc(O)cc3)c(Br)cc12)C1CC1 [SB-725317],33
12,Cl.O=C(Nc1ccc(Oc2ccc3[nH]c(NC(=O)c4ccccc4)nc3c2)cc1)Nc1cc(C(F)(F)F)ccc1F [GW709042A],14
13,CCS(=O)(=O)c1ccc(OC)c(Nc2ncc(-c3cccc(OC)c3)o2)c1 [GW580509X],42
14,COc1ccccc1-c1cc(/C=C2\C(=O)Nc3ncc(Br)cc32)cc(Br)c1O [GW442130X],40
15,NS(=O)(=O)c1ccc(N/N=C2\C(=O)Nc3ccc(C(=O)NCCc4c[nH]cn4)cc32)cc1 [GW300660X],62
16,NS(=O)(=O)c1ccc(N/N=C2\C(=O)Nc3ccc(C(=O)NCc4ccncc4)cc32)cc1 [GW300657X],46
17,NS(=O)(=O)c1ccc(N/N=C2\C(=O)Nc3ccc(Cl)cc32)cc1 [GW280670X],100
18,Cl.O=S1CCN(Cc2ccc(-c3ccc4ncnc(Nc5ccc(OCc6ccccc6)c(F)c5)c4c3)o2)CC1 [GW576924A],83
19,NS(=O)(=O)c1ccc(N/N=C2\C(=O)Nc3ccc(-c4cnco4)cc32)cc1 [GW276655],45
20,COc1cccc(-c2c[nH]c3c(N/N=C/c4ccncc4)ncnc23)c1 [GW814408X],16
